# Results: PubChem BioAssay (NCATS)
# Inconclusive results are not listed. Unmarked numbers belong to inactive results. The source made the active and inactive calls. Calls come from the whole dose curve; as a rule, active = well fitted activation curve with a large enough effect; inconclusive = small, poorly fitted or top-dose-only effect, or another doubt; inactive = no such curve, though single readings can be large or run the other way.
# Assay: Cell Proliferation Assay against the TMD8 Cell Line (Caspase readout at 8 hrs) (AID 651713)
# Conditions: TMD8 lymphoma cells, caspase activation luminescence; series mostly up to 46.1 µM; caspase activation: at the top concentration
# How it was run: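 Apoptosis readout: caspase 3/7 luminescence (Caspase-Glo), 15 min RT. Cells: TMD8, 500/well, RPMI + 5% FBS, no phenol red. Exposure 8 h, 37C. % activity vs DMSO = 0, bortezomib 9.2 uM final = 100.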
# Potency is the fitted concentration of half-maximal effect.
SMILES,Potency,caspase activation [%]
Cc1cc(Nc2cc(NC(=O)c3c(Cl)cccc3Cl)ccn2)nc(N)n1,29.6 µM (active),–
CN(C)CCCN=c1c2ccccc2n(C)c2[nH]c(=O)n(C)c(=O)c12,26.4 µM (active),–
CC(=O)Nc1sc2c(c1-c1nc3ccccc3s1)CNC2,33.2 µM (active),–
Cc1cc(Nc2cc(N3CCN(C)CC3)nc(Sc3ccc(NC(=O)C4CC4)cc3)n2)n[nH]1,–,0.372
CC(C)=CCCC(C)=CCCC(C)=CCSc1ccccc1C(=O)O,–,9.74
Nc1ccc(C(=O)c2cc3c(ccc4ccccc43)[nH]2)cc1,–,-47.1
CC1(O)CC(c2nc(-c3ccc4ccc(-c5ccccc5)nc4c3)c3c(N)nccn23)C1 (centres undefined),–,29
C=CC(=O)Nc1cccc(Oc2nc(Nc3ccc(N4CCN(C)CC4)cc3OC)ncc2Cl)c1,7.43 µM (active),–
CCC(=C(c1ccccc1)c1ccc(OCCN(C)C)cc1)c1ccccc1,33.2 µM (active),–
CC(C)(C)c1cc(NC(=O)Nc2ccc(-c3cn4c(n3)sc3cc(OCCN5CCOCC5)ccc34)cc2)no1,–,20.6
Cc1cc(Nc2cc(N3CCN(C)CC3)nc(C=Cc3ccccc3)n2)n[nH]1,–,2.67
CC(=O)OCC(=O)[C@@]1(O)[C@H](C)C[C@H]2[C@@H]3C=C(C)C4=Cc5c(cnn5-c5ccccc5)C[C@]4(C)[C@@H]3[C@@H](O)C[C@@]21C,–,-17.2
C[C@@H](Oc1cc(-n2cnc3ccc(CN4CCN(C)CC4)cc32)sc1C(N)=O)c1ccccc1C(F)(F)F,23.5 µM (active),–
CNc1nccc(-c2cccnc2Oc2cc(C(=O)Nc3cccc(C(F)(F)F)c3)ccc2C)n1,–,-31.8
